Consider twelve compounds from paper PMC5540273 (PLoS ONE, 2017).
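Note: KINOMEscan kinase panel screen.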

The test has as its system EPHA4. To be noted: concentration: 1 μM, replicates: in singlicate; n = 1.
For the compound `O=C(Nc1n[nH]c2cc(-c3cccs3)ccc12)C1CC1` [SB-731284], the “%Inh” value amounted to 0%. With `CNc1nccc(-c2ccc3c(N)n[nH]c3c2)n1` [GSK2206003], the “%Inh” value is recorded as 7%. `COc1cccc(NC(=O)NCCNc2ccnc(Nc3ccc(F)cc3)n2)c1` [GSK1379879]: the “%Inh” value turned out to be 0%. On to `CN(c1ccc2c(c1)nc(NCc1ccccc1)n2C)c1ccnc(Nc2ccc(CS(C)(=O)=O)cc2)n1.Cl` [GW811603], for which the “%Inh” value stood at 0%. With `Cc1ccc(O)cc1Nc1ccnc2cc(-c3ccc(CN4CCCCC4)o3)ccc12` [GW557777], the “%Inh” value worked out at 96.2%. The same measure for `Cc1cccc(Nc2nc(N[C@H]3CCCC[C@H]3N)ncc2C(N)=O)c1.Cl` [GSK986310]: 6%; for `c1ccc(Oc2ccc(Nc3ccnc4cc(-c5ccc(CN6CCCCC6)o5)ccc34)cc2)nc1` [GW567143]: 3%. For the compound `CC(C)c1nc(-c2ccc(F)c(NS(=O)(=O)c3c(F)cccc3F)c2)c(-c2ccnc(Nc3ccc(N4CCOCC4)nc3)n2)s1` [GSK1804250], the “%Inh” value came to 30%.

With `CCNc1nccc(-c2c(-c3ccc(F)cc3)ncn2C2CCN(C)CC2)n1`, the “%Inh” value is 5%. As for `Fc1cc(Cl)ccc1Nc1ccnc2cc(-c3ccc(CN4CCSCC4)o3)ccc12` [GW560106], the “%Inh” value is reported as 10%. `NCCC(NC(=O)c1cc(Br)c(-c2ccnc3[nH]ccc23)s1)c1ccccc1.O=C(O)C(F)(F)F.O=C(O)C(F)(F)F` (stereo not drawn) [GSK1307810]: the “%Inh” value is 0%. The same measure for `Cc1ccc(NC(=O)c2ccc(Cl)c(Cl)c2)cc1-c1ccc(C(=O)Nc2ccncc2)cc1` [GSK1398460]: 32%.
